Experimental data as given in PubChem BioAssay AID1259343 (VanderVen Lab, College of Veterinary Medicine, Cornell …, 2017).
Screen size: about 6,200 compounds; about 2,900 (47%) were called active. Rule as the data show it: active = inhibition above about 50%; inactive = the rest. The set was probably picked from earlier hits. The list shows a part of the results.

Assay: Mycobacterium tuberculosis growth inhibition, primary screen (AID 1259343)
Settings: inhibition: at 10 µM, active compounds read high; outcome: 10 uM
For CCCCCCNS(=O)(=O)c1ccc(Br)s1, the inhibition was 78.5% (active).
With CC(C)(C)C(=O)Nc1nc(CC23CC4CC(CC(C4)C2)C3)cs1 the inhibition was 38% (inactive).
In the case of CC(=O)Nc1ccc(OCc2ccc(Br)cc2F)cc1, the inhibition is reported as 62.5% (active).
With COc1cc2c(cc1NC(=O)CC(C)=NNC=O)oc1ccccc12 the inhibition was 95.5% (active).
For Cc1ccc(S(=O)(=O)NC(C)c2ccc(Cl)cc2Cl)s1 (stereo not drawn), the inhibition was 42.2% (inactive).
In the case of NC(c1csc(Nc2nncc3ccccc23)n1)c1ccccc1Cl (stereo not drawn), the inhibition is reported as 58.8% (active).
In the case of O=C(CC1CCCO1)NCc1cccc(OCc2ccccc2)c1 (stereo not drawn), the inhibition is reported as 39.5% (inactive).
In the case of Cc1cc2nn(-c3ccc(C(C)C)cc3)nc2cc1N, the inhibition is reported as 14.7% (inactive).
With Oc1c(Br)cc(C=NNc2ccccn2)cc1Br the inhibition was 97.7% (active).
In the case of COc1ccc(C(=O)N(C)c2nnc(C34CC5CC(CC(C5)C3)C4)s2)c(OC)c1, the inhibition is reported as 29.9% (inactive).
For CC1CCc2c(Cl)cc(Cl)c(O)c2N1 (stereo not drawn), the inhibition was 103% (active).
In the case of COc1ccc(C(=O)C2CCCN(Cc3nc(-c4ccc(F)cc4)cs3)C2)c(OC)c1 (stereo not drawn), the inhibition is reported as 31.3% (inactive).
With O=S(=O)(Nc1cc(Cl)ccc1Cl)c1ccc(Cl)cc1 the inhibition was 64.6% (active).
In the case of CN(C1CCCCC1)S(=O)(=O)N1CCCC(c2nc(-c3cccc(F)c3)no2)C1 (stereo not drawn), the inhibition is reported as 33.1% (inactive).
For COc1ccccc1Cn1c(C)c(C(=O)NCc2ccccc2C(F)(F)F)sc1=O, the inhibition was 15.1% (inactive).
In the case of CC(NC(=O)c1cnsn1)c1cccc(Cl)c1 (stereo not drawn), the inhibition is reported as 42.3% (inactive).
In the case of O=C(CSc1nnc(C23CC4CC(CC(C4)C2)C3)o1)N1CCCC1, the inhibition is reported as 45.1% (inactive).
For CC(N=c1ccccn1C(=O)Nc1ccc(Cl)c(Cl)c1)c1ccco1 (stereo not drawn), the inhibition was -3.96% (inactive).
With COc1ccc2c(=O)c3c(oc2c1)C(=O)N(c1nccs1)C3c1ccc(C(C)(C)C)cc1 (stereo not drawn) the inhibition was 5.45% (inactive).
In the case of Cn1c(Cc2ccccc2)nn(CN2CCC3(CC2)OCCO3)c1=S, the inhibition is reported as 8.21% (inactive).
For CC(C)Cc1ccc(-c2csc(NC(=O)C3COCCO3)n2)cc1 (stereo not drawn), the inhibition was 90.5% (active).
In the case of CCCc1ncc(CN2CCCC(C(=O)Nc3ccc(-c4cccc(OC)c4)cc3)C2)cn1 (stereo not drawn), the inhibition is reported as 68.2% (active).
With c1cnc(NCc2cccnc2N2CCc3ccccc3C2)nc1 the inhibition was 36.6% (inactive).
With Cc1cc(C(F)(F)F)c2c(n1)sc1c(O)cc(=O)[nH]c12 the inhibition was 27.2% (inactive).
For COc1cc(C=Nc2ccc3ncccc3c2)cc(OC)c1OC, the inhibition was -5.15% (inactive).
With c1ccc(-n2nnc3c(SCc4cccnc4)ncnc32)cc1 the inhibition was 61.4% (active).
In the case of CCCCn1nc(C)c(C(=O)Nc2cc(C)ccc2F)c1Cl, the inhibition is reported as 60.1% (active).
For Cc1nc(-n2nc(-c3ccco3)cc2NC(=O)COc2ccc(F)cc2)[nH]c(=O)c1C, the inhibition was 100% (active).
In the case of CCOC(=O)CC(=O)N1CCC(c2nc(-c3ccc(Cl)cc3)no2)CC1, the inhibition is reported as 57.3% (active).
In the case of OCC#CCSc1nnc(-c2ccccc2Br)o1, the inhibition is reported as 99.2% (active).
In the case of Cc1cc(C)n(CC(O)COc2ccc3c(c2)CCC3)n1 (stereo not drawn), the inhibition is reported as 70.7% (active).
With CCc1ccc(-c2csc(N)n2)s1 the inhibition was 76.7% (active).
With FC(F)Oc1ccc(NC(=S)Nc2cccnc2)cc1Cl the inhibition was 92.8% (active).
For O=C(OCC(=O)N1CCN(c2ccc(F)cc2)CC1)c1ccc(O)cc1, the inhibition was 87.3% (active).
For O=C(NCc1cccnc1-n1cccn1)C1CCCN(Cc2cccnc2)C1 (stereo not drawn), the inhibition was -13.9% (inactive).
With CC(Nc1ccc(C#N)cn1)c1ccccc1Br (stereo not drawn) the inhibition was 53% (active).
In the case of CN1C(=CC=NN=c2sc3ccccc3n2C)C(C)(C)c2ccccc21, the inhibition is reported as 4.19% (inactive).
For COc1ccc(-c2nc(CNc3ccc(C)c(F)c3)no2)cc1, the inhibition was 91.5% (active).
For NC(Cc1ccc(C(F)(F)F)cc1)c1csc(Nc2ncccn2)n1 (stereo not drawn), the inhibition was 29.2% (inactive).
For Cc1cc(OCc2nc(C(=O)NCC(C)C)cs2)ccc1Cl, the inhibition was 8.24% (inactive).
In the case of CN1CCc2c(sc(NC(=O)c3cccs3)c2-c2nc3ccccc3s2)C1, the inhibition is reported as 45.1% (inactive).
With CCCc1ccc(C(O)c2ncc(-c3ccccc3)[nH]2)cc1 (stereo not drawn) the inhibition was 36.8% (inactive).
With O=C1c2ccccc2NC2(CCCC2)N1CC(F)(F)F the inhibition was 85.2% (active).
For COc1ccc(N=C(c2cc([N+](=O)[O-])cc([N+](=O)[O-])c2)n2ccnc2)cc1, the inhibition was 92.1% (active).
With CN(CCCOc1ccccc1Cl)S(=O)(=O)NCc1ccccc1 the inhibition was 56.2% (active).
With NC(=O)C1CN(C2CCCCc3ccccc32)CCO1 (stereo not drawn) the inhibition was 49.4% (inactive).
For NC1=NN(c2ccccc2)CC1, the inhibition was 82.6% (active).
In the case of CC(C)c1cc(C(=O)N2C[C@@H]3[C@H](C2)[C@H]2CC[C@@H]3O2)cs1, the inhibition is reported as -8.56% (inactive).
With O=C(Nc1nc2c(Br)cccc2s1)Nc1c(F)cccc1F the inhibition was 28.4% (inactive).
In the case of O=C(Cn1ncc(Cl)c(Cl)c1=O)c1cc(F)ccc1F, the inhibition is reported as -50.8% (inactive).
In the case of CCOC(=O)c1c(NC(=O)CCl)sc(C(=O)OC)c1CC(=O)OC, the inhibition is reported as -17.1% (inactive).
With Fc1ccc(Cn2nnc3c(SCc4cccc(F)c4)ncnc32)cc1 the inhibition was 73.3% (active).
For CN=c1scc(-c2ccc(F)cc2)n1N=Cc1cccc(Br)c1, the inhibition was 70.2% (active).
In the case of COC(=O)c1ccc(-c2noc(CN(C)Cc3cccc(-n4cccn4)c3)n2)cc1, the inhibition is reported as 50.6% (active).
With CCCC(C)NC(=O)CSc1nnc(-c2ccc(Cl)cc2)o1 (stereo not drawn) the inhibition was 95.8% (active).
In the case of COc1ccc(-c2cc(C(=O)NN=Cc3ccc(Br)cc3)[nH]n2)cc1, the inhibition is reported as 36.8% (inactive).
For CC(C)(C)c1ccc2c(c1)CC(CNC(=O)/C=C/c1ccccc1)O2 (stereo not drawn), the inhibition was 27.2% (inactive).
For CC(C)c1cc(CN(C)C(=O)CC23CC4CC(CC(C4)C2)C3)no1, the inhibition was 32.9% (inactive).
For Cc1occc1C(=O)N1CCCC(C(=O)c2ccc(Oc3ccccc3)cc2)C1 (stereo not drawn), the inhibition was 17% (inactive).
With COc1ccc(OC)c2c1CN(C1CCCc3ccccc31)CC2O (stereo not drawn) the inhibition was 95.8% (active).
For CCOc1ccc(Oc2ccc(NC(C)=O)cc2)cc1, the inhibition was -0.29% (inactive).
For CC(=O)Oc1ccc(CN2C(=O)C(CCc3ccccc3)ON=C2c2cnccn2)cc1 (stereo not drawn), the inhibition was 41.4% (inactive).
With O=C(c1ccc(C(F)(F)F)c(F)c1)N1CCC(Cc2ccc(F)cc2)CC1 the inhibition was 87% (active).
With Cc1ccc(Cn2nnc3c(SCc4cccnc4)ncnc32)cc1 the inhibition was 58.1% (active).
With Cc1cccc(C(=O)N2N=C(c3ccccc3)CC2(O)C(F)(F)F)c1O (stereo not drawn) the inhibition was 49.1% (inactive).
In the case of NC(=O)CSc1ccc(-c2cccc(CN3CCOCC3)c2)cc1, the inhibition is reported as 54.4% (active).
With Cc1ccc(NS(=O)(=O)N2CCCCC2)cc1Cl the inhibition was 23.6% (inactive).
In the case of Cc1ccc(OCc2cc(C(=O)N3CCC(C(=O)c4ccccc4)CC3)no2)cn1, the inhibition is reported as “inactive”.
In the case of Cc1nn(C)c(C)c1C(=O)NNc1cccc(Cl)c1, the inhibition is reported as -9.93% (inactive).
For Brc1ccc(Oc2nnc(-c3ccccc3)s2)cc1, the inhibition was 43.2% (inactive).
In the case of CCCSc1nnnn1-c1ccc(O)cc1, the inhibition is reported as 55% (active).
With CCCc1cc(N2CC(C)CC(C)C2)n2nc3nc(C)cc(C)c3c2n1 (stereo not drawn) the inhibition was -1.46% (inactive).
For CC(C)c1nc2c(c(=O)c3ccccc3n2C)c(=O)n1Cc1ccccc1, the inhibition was -29.9% (inactive).
In the case of Cc1ccc(NS(=O)(=O)c2ccc(Cl)cc2F)c(Cl)c1, the inhibition is reported as 73% (active).
In the case of CC(C)c1ccc(-n2[nH]nnc2=S)cc1, the inhibition is reported as 70.6% (active).
With CC1=CC(=NNc2ccc(S(N)(=O)=O)cc2[N+](=O)[O-])CC(C)(C)C1 the inhibition was -10.6% (inactive).
For Fc1ccc(C2C=C3Oc4ccccc4N=C3NN2)cc1 (stereo not drawn), the inhibition was 92.6% (active).
For CC1CCCC(NC(=O)c2cc3c(s2)CSC3)C1C (stereo not drawn), the inhibition was 55.5% (active).
With CC(C)c1cc(=O)[nH]c(-n2nc(-c3cccs3)cc2NC(=O)c2ccc(Br)o2)n1 the inhibition was 99.9% (active).
In the case of O=C(O)c1cc(-c2cccc(F)c2)n2nc(-c3ccccc3)cc2n1, the inhibition is reported as 34.3% (inactive).
With Clc1ccc(C2CN(Cc3cc(-c4ccccn4)no3)CCO2)cc1Cl (stereo not drawn) the inhibition was 21% (inactive).
For CCCSc1nnc2c(n1)OC=Nc1ccc(Br)cc1-2, the inhibition was 87.8% (active).
With Cc1cc(=O)[nH]c(-n2nc(-c3cccs3)cc2NC(=O)c2ccco2)n1 the inhibition was 99.9% (active).
In the case of Cc1ccc(-n2nnc(C(=O)OCc3ccccc3C)c2C)cc1, the inhibition is reported as 93.8% (active).
In the case of Cc1cccc(-c2ccc(NC(=O)C3CCN(C(=O)CCc4cnn(C)c4)CC3)cc2)c1, the inhibition is reported as 87.8% (active).
In the case of c1ccc(CCc2noc(CN3CCN(c4nc5ccccc5s4)CC3)n2)cc1, the inhibition is reported as 89.5% (active).
For Fc1ccccc1-c1nnc(SCc2ccccc2Br)o1, the inhibition was 1.69% (inactive).
In the case of CC(C)c1cc(C(=O)NC2CC2)nn1-c1nc2ccccc2s1, the inhibition is reported as 94.4% (active).
With O=C1NC(c2sc3ccccc3c2Cl)Nc2ccccc21 (stereo not drawn) the inhibition was 28.9% (inactive).
With Cc1cc(OCC2CN(C(=O)COCc3ccccc3)CCO2)ccc1Cl (stereo not drawn) the inhibition was 50.5% (active).
In the case of Cc1cc(NC(=O)c2ccccc2C)n(-c2nc3c(c(=O)[nH]2)CCC3)n1, the inhibition is reported as 100% (active).
In the case of CCOC(=O)CSc1nnc(Nc2ccc(C)cc2)s1, the inhibition is reported as -19.5% (inactive).
In the case of C=C1C2CC[C@@]3(C)[C@H](c4ccoc4)OC(=O)C[C@]13O[C@H]1CC(O)C(C)(C)C(CC(=O)OC)[C@@]21C (stereo partly drawn), the inhibition is reported as 79.9% (active).
For N#CC(C#N)=NNc1ccc2c(c1)OCCO2, the inhibition was 70.3% (active).
In the case of COCCNC(=O)N(C)CC1CCC(C)CC1 (stereo not drawn), the inhibition is reported as 8.33% (inactive).
With CC(Oc1ccc(Cl)cc1)C(=O)NC(C)c1cccs1 (stereo not drawn) the inhibition was 94.5% (active).
In the case of COC(=O)Cc1ccc(OCC(=O)NC(C)c2ccc(Cl)cc2)cc1 (stereo not drawn), the inhibition is reported as 20.1% (inactive).
For O=C(c1ccc(F)c(F)c1F)N1CCC(Cc2ccc(-n3cccc3)cc2)CC1, the inhibition was 56.5% (active).
With Clc1ccc(CSc2ncccn2)cc1 the inhibition was 55.1% (active).
In the case of O=c1ccc(-c2ccc3c(c2)OCO3)nn1Cc1cccc2ccccc12, the inhibition is reported as -9.21% (inactive).
In the case of OCCn1c(CSc2nc3ccccc3o2)nc2ccc(Cl)cc21, the inhibition is reported as -42.1% (inactive).
For CC(C)=CCCC(C)CCNCCc1ccco1 (stereo not drawn), the inhibition was -15% (inactive).
In the case of Cc1ccc(N=Cc2c(Nc3ccccc3)nc3c(C)cccn3c2=O)cc1, the inhibition is reported as -12% (inactive).
With CCc1ccc(-c2cc(C(=O)N=Nc3c(O)[nH]c4ccccc34)[nH]n2)cc1 the inhibition was 18.3% (inactive).
For CNC(=O)NC(=O)COc1ccc(-c2ccccc2)cc1Cl, the inhibition was 40.5% (inactive).
For COC(=O)c1ccc(C=CC(=O)c2ccc(OC)cc2)cc1, the inhibition was 47.6% (inactive).
With CCCC1CC(=O)CC(=O)C1 the inhibition was -33.8% (inactive).
For CCCCS(=O)(=O)N(C)Cc1ccc(-c2ccc(Br)cc2)o1, the inhibition was 83.2% (active).
